Reference: PubChem BioAssay AID376 (PDSP, 2006)
Among all 2,000 compounds or so, about 250 (12%) were called active. Only a selection was taken, and actives are over-represented in it overall. Values without a mark were called inactive. No stated cut-off is given here; in the data, active means hERG blockade below about -20% or above about 20%; inactive means in between.

molecular target: Voltage-gated inwardly rectifying potassium channel KCNH2 (Homo sapiens) (UniProt Q12809); experiment: modulators of KCNH2 ion channel function, cellular (AID 376); conditions: hERG-expressing cells, channel activity single-concentration screen; concentration not given here;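 further: 0% = buffer alone and 100% = reference blocker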
Sequence (Q12809 whole entry, looked up): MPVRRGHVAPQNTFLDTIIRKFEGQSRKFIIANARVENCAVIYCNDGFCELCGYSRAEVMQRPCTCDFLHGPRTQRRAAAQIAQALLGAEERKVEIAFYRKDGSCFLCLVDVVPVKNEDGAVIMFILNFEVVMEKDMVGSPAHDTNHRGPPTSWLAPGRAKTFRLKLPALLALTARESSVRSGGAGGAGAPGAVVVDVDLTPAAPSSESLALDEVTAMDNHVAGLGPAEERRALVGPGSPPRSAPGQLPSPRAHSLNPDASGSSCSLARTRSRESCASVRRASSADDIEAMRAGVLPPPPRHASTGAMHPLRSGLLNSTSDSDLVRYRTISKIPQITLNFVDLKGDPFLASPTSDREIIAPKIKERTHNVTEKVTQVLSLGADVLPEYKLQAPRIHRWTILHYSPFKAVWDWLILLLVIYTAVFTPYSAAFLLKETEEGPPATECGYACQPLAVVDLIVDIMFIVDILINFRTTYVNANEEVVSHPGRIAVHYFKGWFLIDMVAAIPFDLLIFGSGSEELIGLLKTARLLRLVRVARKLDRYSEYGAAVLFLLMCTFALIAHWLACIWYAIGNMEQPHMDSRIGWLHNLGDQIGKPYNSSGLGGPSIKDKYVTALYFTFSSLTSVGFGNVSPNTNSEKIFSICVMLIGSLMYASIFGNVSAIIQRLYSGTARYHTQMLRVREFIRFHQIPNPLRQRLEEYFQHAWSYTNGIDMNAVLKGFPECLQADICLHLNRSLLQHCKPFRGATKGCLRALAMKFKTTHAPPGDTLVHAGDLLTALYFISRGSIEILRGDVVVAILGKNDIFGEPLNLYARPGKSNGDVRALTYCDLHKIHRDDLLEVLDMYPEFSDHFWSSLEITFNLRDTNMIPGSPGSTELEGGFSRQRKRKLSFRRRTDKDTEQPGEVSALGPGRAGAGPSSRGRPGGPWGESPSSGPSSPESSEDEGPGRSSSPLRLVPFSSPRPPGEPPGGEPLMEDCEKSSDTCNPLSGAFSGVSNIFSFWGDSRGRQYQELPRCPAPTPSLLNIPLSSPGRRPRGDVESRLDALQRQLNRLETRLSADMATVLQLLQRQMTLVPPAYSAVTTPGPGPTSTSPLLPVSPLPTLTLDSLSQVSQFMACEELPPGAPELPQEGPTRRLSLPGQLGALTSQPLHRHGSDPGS

| SMILES | hERG blockade |
| --- | --- |
| O=c1[nH]c2ccccc2n1CCCN1CCC(n2c(=O)[nH]c3cc(Cl)ccc32)CC1 | 67.7% (active) |
| O=C(O)c1cccc([As]=[As]c2cccc(C(=O)O)c2)c1 (configuration not stated) | -10.8% |
| O=C(O)C1[O][Sb][O]C(C(=O)O)C1O (configuration not stated) | -9.98% |
| Cc1cc[c]([Sb]2[O]C(CO)C(C(O)C(O)C(=O)O)[O]2)cc1 (configuration not stated) | -4.77% |
| O.O.[NH-]C1(C(=O)O)CCCC1.[NH-]C1(C(=O)O)CCCC1.[Ni+2] | 1.76% |
| Cc1ccc(O)cc1 (tested in a mixture with another compound) | -3.08% |
| O=C(O)C[O][Sb][O]CC(=O)O | 2.23% |
| S=P(C1CCCCC1)(C1CCCCC1)C(c1cccnc1)N1CCCC1 (configuration not stated) | 1.56% |
| C[N+]1([O-])C2CCC1CC(OC(=O)C(CO)c1ccccc1)C2 (configuration not stated) | -12.1% |
| N#CCCCC[N+]12CN3CN(CN(C3)C1)C2 | 6.19% |
| OC(CN1CC1)C(O)CN1CC1 (configuration not stated) | 3.04% |
| CC1CCC2(O)C3(C)CC4(O)OC2(C1O)C1(O)C3(O)C(OC(=O)c2ccc[nH]2)C(O)(C(C)C)C41C (configuration not stated) | 2.45% |
| O=C(O)c1cc(N=Nc2ccc([As](=O)(O)O)cc2)ccc1O | 3.08% |
| O=C(CCN1CC2CCC(CC2)C1)c1cccs1 | 29.2% (active) |
| CN(C)CCCNc1c2c(nc3ccc(Cl)cc13)CCCC2 | 65.9% (active) |
| CCNC(C)(C)C(SS)c1ccc(Br)cc1 (configuration not stated) | -7.7% |
| NC(Cc1ccccc1)P(=O)(O)O (configuration not stated) | 1.7% |
| CC1(C)N=C(N)N=C(N)N1c1cccc(C(=O)Nc2ccc(S(=O)(=O)F)cc2)c1 | 24.1% (active) |
| CCc1ccc(CCN2CCCCC2)nc1 | -0.853% |
| CCOC(=O)C1C(O)CC2c3ccccc3-c3ccccc3C21 (configuration not stated) | -9.9% |
| COC([CH2][Hg][n]1cnc2c1c(=O)n(C)c(=O)n2C)CN1C(=O)c2ccccc2S1(=O)=O (configuration not stated) | -10.9% |
| c1nc(N2CC2)c2cnn(C3CCCCO3)c2n1 (configuration not stated) | 4.58% |
| O=P(O)(O)CCP(=O)(O)O | -9.16% |
| CC(=O)OC1=CC2=CCC3C4CCC(=O)C4(C)CC(=O)C3(S)C2(C)CC1 (configuration not stated) | -3.78% |

| SMILES | hERG blockade |
| --- | --- |
| O=C(Nc1cc[c]([Sb](=[O])([OH])[OH])cc1)c1ccccc1 | 5.03% |
| COc1cc2cc(c1Cl)N(C)C(=O)CC(OC(=O)C(C)C)C1(C)OC1C(C)C1CC(O)(NC(=O)O1)C(OC)C=CC=C(C)C2 (configuration not stated) | 33% (active) |
| Cc1ccc(OP(=O)(Oc2ccc(C)cc2)N2C=Cc3ccccc3C2C#N)cc1 (configuration not stated) | 0.907% |
| Cc1ccc(S(=O)ON2CCC(C(=O)O)(c3ccccc3)CC2)cc1 (configuration not stated) | 4.76% |
| Nc1cc[c]([Hg])cc1.Nc1nc2c(ncn2C2OC(CO)C(O)C2O)c(=[SH+])[nH]1 (configuration not stated) | 2% |
| NCCSC(c1ccccc1)c1ccccc1 | 21.8% (active) |
| ClCC[N+]12CC[N+](CCCl)(CC1)C2 (tested in a mixture with another compound) | 11.5% |
| CCNCCC1(CC)C(=O)NC(=O)NC1=O | -21.7% (active) |
| COc1cc2ccccc2c2cc([N+](=O)[O-])oc12 | 15.9% |
| O=C(O)CNC(=O)c1ccc([As](=O)(O)O)cc1 | -21.5% (active) |
| CN1CC(C(=O)NC2(C)OC3(O)C4CCCN4C(=O)C(Cc4ccccc4)N3C2=O)C=C2c3cccc4[nH]cc(c34)CC21 (configuration not stated) | 6.97% |
| CCC(O)(C(=O)O)c1cc2n(c(=O)c1CO)Cc1cc3ccccc3nc1-2 (configuration not stated) | -3.09% |
| NC(Cc1cc(Br)c(O)c(Br)c1)C(=O)O (configuration not stated) | 9.07% |
| NNc1nncn1N | -1.06% |
| Oc1cccc2cccnc12 | -22.9% (active) |
| CC(=O)OC1CCC2(C)C(CCC3C2CC(=O)C2(C)C3CC(N3CC3)C2C(C)=O)C1 (configuration not stated) | 2.23% |
| CC12Cc3cnc(-c4ccccc4)nc3CC1CCC1C2CCC2(C)C1CCC2(C)O (configuration not stated) | 6.41% |
| COC(=O)c1c(C)ccc2c(O)c3c(cc12)C(=O)c1c2c(cc(O)c1C3=O)C1(C)OC(C)(O2)C(O)C(N(C)C)C1O (configuration not stated) | 18.8% |
| Nc1ccccc1O.O.O=C(O)C1[O][Sb][O]C1C(=O)O (configuration not stated) | 16.3% |
| CC(c1ccccc1)N1CCN(C(C)c2ccccc2)CC1 (configuration not stated) | 2.64% |
| CSCCC(N)P(C)(=O)O (configuration not stated) | -4.74% |
| Nc1nc(N)c(N=Nc2ccc([As](=O)(O)O)cc2)c(=O)[nH]1 | 13.9% |
| CSc1ccc2c(c1)c(CCN)c(C)n2Cc1ccccc1Cl | 102% (active) |
